Compound activity: PubChem BioAssay, National Center for Advancing Translational Sciences (NCATS)
HT1080-NT tox = qHTS for induction of synthetic lethality in tumor cells producing 2HG: qHTS for the HT-1080-NT fibrosarcoma cell line; HT-1080-NT fibrosarcoma viability, CellTiter-Glo ATP luminescence, 48 h; Potency, µM (top dose mostly 46.1 µM), inactives show top-dose activity, negative = less viability, hits mostly cytotoxic; AID 686970, 2013; 360,000 compounds, 1.6% hits;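 note: NT is the 2HG producing partner of a matched IDH1 knockdown line; potency is the fitted concentration of half-maximal effect; 0% = DMSO-treated cells and -100% = media-only wells without cells; nearly all actives have a fitted effect of over 55% in size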
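HT-1080-NT fibrosarcoma cells (2HG-overproducing), 750 cells/well in RPMI with 5% FBS, dosed after 2 h and incubated 48 h at 37C. CellTiter-Glo luminescence normalized to DMSO and no-cell wells; concentration-response curves fitted and classed.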
TDP1 cell CPT = qHTS for Inhibitors of human tyrosyl-DNA phosphodiesterase 1 (TDP1): qHTS in cells in presence of CPT; chicken DT40 Tdp1-/-;hTDP1 cells + 20 nM CPT, ATP luminescence, 48 h; 420,000 compounds, 12% hits; AID 686979, 2013; Potency, µM (highest dose often 46.2 µM), for the others: top-dose activity change, negative = growth inhibition, usual class: inhibitors; note: potency is the fitted concentration of half-maximal effect; nearly all actives have a fitted effect of over 55% in size
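Cell growth measured by CellTiter-Glo luminescence after a minimum 48 h, 37 C compound exposure with 20 nM CPT in Tdp1-knockout DT40 cells stably expressing hTDP1, seeded 400/well; qHTS titration format.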
IL1B secr inh = qHTS for Inhibitors of Inflammasome Signaling: IL-1-beta AlphaLISA Primary Screen | THP-1 LPS/ATP IL-1B secretion, AlphaLISA, 16 h; stronger effect = lower value | activity change, % at 57.5 µM | 360,000 compounds, 4.7% hits | AID 743279, 2014; in the data active = activity change below about -50%; inconclusive = mostly about -30% to -49%
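Secreted IL-1B measured by AlphaLISA bead assay after 16 h compound exposure of THP-1 cells; compounds (final up to 57.5 uM) added 1 h before LPS (250 ng/mL) and ATP (1.25 mM) stimulation; lower signal means less secretion.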
DT40 TDP1 no CPT = qHTS for Inhibitors of human tyrosyl-DNA phosphodiesterase 1 (TDP1): qHTS in cells in absence of CPT. 420,000 compounds, 15% hits. AID 686978, 2013. Potency, µM (series often up to 46.2 µM), for the others: at the top dose activity change, negative = growth inhibition, hits mostly inhibitors. DT40 Tdp1-/- hTDP1 cells, no CPT, ATP luminescence, 48 h; note: potency is the fitted concentration of half-maximal effect; nearly all actives have a fitted effect of over 55% in size
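Compound effects on proliferation are scored in DT40 Tdp1-/-;hTDP1 cells in the absence of CPT. ATP levels (CellTiter-Glo luminescence) are recorded after a ≥48 hr, 37 °C incubation.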
HT1080 IDH1KD tx = qHTS for induction of synthetic lethality in tumor cells producing 2HG: qHTS for the HT-1080-IDH1KD cell line | HT-1080 IDH1 knockdown viability, ATP luminescence, 48 h | Potency, µM (titrated, usually from 46.1 µM), without a hit: at the top dose activity, negative = toxicity, hits mostly cytotoxic | 360,000 compounds, 2% hits | AID 686971, 2013;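 note: potency is the fitted concentration of half-maximal effect; 0% = DMSO wells and -100% = cell-free medium wells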
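% activity derives from luminescence (CellTiter-Glo), normalised to DMSO and no-cell wells. HT-1080-IDH1KD cells, 750/well, had 48 h compound exposure at 37 °C.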
ELG1 repair inh = qHTS screen for small molecules that inhibit ELG1-dependent DNA repair in human embryonic kidney (HEK293T) cells expressing luciferase-tagged ELG1; HEK293T ELG1-luciferase reporter, luminescence, 16 h; DNA damage induced by 5-fluorouridine; AID 504467, 2011; 330,000 compounds, 2.3% hits; Potency, µM (doses to about 46.1 µM), for the others: at the top dose activity change, negative = inhibition, most hits filed as inhibitors; note: potency is the fitted concentration of half-maximal effect; nearly all actives have a fitted effect of over 55% in size
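Overnight (16 hr) co-exposure of 2,000 cells/well to 5-fluorouridine and compound at 37 °C preceded detection. Luciferase was quantified via ONE-Glo luminescence; loss of signal denotes inhibition.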
ELG1 FLuc counter = qHTS screen for small molecules that inhibit ELG1-dependent DNA repair: Hit Confirmation in Cell-Based Luciferin Assay; 350 compounds, 3% hits; shares compounds with ELG1 repair inh; AID 624247, 2012; cell-free firefly luciferase luminescence counter-screen, ViewLux; Potency, µM (highest dose often 46.1 µM), for the others: at the highest dose activity change, negative = inhibition, usual class: inhibitors; note: potency is the fitted concentration of half-maximal effect
ELG1 Luc conf = HTS assay for small molecules that inhibit ELG1-dependent DNA repair in human embryonic kidney (HEK293T) cells expressing luciferase-tagged ELG1: Hit Confirmation. shares compounds with ELG1 repair inh. HEK293T ELG1-luciferase levels, luminescence; cells co-treated with 5-fluorouridine. Potency, µM (titrated, usually from 46.1 µM), inactives show at the top dose activity change, negative = inhibition, usual class: inhibitors. 670 compounds, 68% hits; note: potency is the fitted concentration of half-maximal effect; nearly all actives have a fitted effect of over 55% in size
Target sequence (Q96QE3 whole entry, looked up): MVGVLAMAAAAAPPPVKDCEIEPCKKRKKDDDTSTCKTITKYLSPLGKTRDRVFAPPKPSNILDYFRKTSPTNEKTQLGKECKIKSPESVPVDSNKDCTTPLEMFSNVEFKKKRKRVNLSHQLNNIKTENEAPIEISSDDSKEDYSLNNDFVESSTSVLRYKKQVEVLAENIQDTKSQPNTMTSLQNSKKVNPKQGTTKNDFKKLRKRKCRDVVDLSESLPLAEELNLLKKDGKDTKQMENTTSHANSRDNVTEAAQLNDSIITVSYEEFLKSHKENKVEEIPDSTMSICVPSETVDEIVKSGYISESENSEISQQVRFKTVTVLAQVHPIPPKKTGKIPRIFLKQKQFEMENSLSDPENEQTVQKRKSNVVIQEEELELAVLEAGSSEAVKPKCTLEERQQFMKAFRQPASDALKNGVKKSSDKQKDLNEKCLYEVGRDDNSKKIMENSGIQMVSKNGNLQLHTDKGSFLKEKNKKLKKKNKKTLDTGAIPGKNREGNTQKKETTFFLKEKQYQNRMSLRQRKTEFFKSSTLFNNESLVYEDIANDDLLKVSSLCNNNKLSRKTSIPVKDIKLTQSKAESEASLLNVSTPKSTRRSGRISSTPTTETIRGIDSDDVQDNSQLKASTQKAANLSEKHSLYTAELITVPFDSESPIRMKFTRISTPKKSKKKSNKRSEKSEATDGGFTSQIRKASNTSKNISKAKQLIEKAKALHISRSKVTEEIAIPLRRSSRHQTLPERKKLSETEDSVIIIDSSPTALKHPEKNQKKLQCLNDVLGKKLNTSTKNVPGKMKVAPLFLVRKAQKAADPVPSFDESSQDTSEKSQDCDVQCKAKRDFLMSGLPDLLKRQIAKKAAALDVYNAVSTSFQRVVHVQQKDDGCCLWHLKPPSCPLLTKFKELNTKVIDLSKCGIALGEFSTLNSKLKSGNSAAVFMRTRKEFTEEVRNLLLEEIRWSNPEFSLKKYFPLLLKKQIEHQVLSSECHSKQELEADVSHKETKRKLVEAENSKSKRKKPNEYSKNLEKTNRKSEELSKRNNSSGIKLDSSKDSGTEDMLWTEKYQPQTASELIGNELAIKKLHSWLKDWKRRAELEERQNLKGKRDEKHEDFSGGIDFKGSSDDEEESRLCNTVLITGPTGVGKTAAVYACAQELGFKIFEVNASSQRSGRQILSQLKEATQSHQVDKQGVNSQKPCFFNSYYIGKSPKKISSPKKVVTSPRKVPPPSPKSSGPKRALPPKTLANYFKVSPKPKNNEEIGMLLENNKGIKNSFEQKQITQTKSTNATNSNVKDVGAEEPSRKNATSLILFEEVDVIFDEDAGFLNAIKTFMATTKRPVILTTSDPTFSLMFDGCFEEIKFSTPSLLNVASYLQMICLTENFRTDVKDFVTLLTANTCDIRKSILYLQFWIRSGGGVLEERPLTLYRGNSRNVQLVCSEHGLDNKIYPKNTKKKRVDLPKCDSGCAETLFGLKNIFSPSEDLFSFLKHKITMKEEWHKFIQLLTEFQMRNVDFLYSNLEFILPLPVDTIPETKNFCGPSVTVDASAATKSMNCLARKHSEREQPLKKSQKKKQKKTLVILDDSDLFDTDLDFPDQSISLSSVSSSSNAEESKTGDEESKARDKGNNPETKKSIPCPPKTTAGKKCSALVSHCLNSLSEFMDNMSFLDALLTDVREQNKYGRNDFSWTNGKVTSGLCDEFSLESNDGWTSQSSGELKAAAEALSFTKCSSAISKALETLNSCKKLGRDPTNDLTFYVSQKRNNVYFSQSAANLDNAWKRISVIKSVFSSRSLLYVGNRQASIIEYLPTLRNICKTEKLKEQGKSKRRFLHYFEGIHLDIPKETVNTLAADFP
ELG1 MMS Luc = inhibits ELG1-dependent repair under MMS stimulation in HEK293T cells; AID 624249; shares compounds with ELG1 repair inh; HEK293T luciferase-tagged ELG1 level, MMS stimulated; Potency, µM (series often up to 46.1 µM), for inactives: top-dose activity change, negative = inhibition, usual class: inhibitors; 670 compounds, 53% hits; note: potency is the fitted concentration of half-maximal effect; nearly all actives have a fitted effect of over 60% in size
ELG1 5FU viab = qHTS screen for small molecules that inhibit ELG1-dependent DNA repair: Hit Confirmation with 5FU Viability | shares compounds with ELG1 repair inh | Potency, µM (series often up to 46.1 µM), without a hit: at the top dose activity change, negative = viability loss, actives largely listed as cytotoxic | AID 624250, 2012 | 670 tested, under 10 active | cell viability with 5-FU, ELG1-dependent repair;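 note: ELG1-luc HEK293T cells cotreated with 5-fluorouridine at 10 µM final; potency is the fitted concentration of half-maximal effect; viability measured 16 h after compound addition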
ELG1 MMS cell = qHTS screen for small molecules that inhibit ELG1-dependent DNA repair: Hit Confirmation with MMS Viability | shares compounds with ELG1 repair inh | Cell viability with MMS, ELG1-dependent DNA repair | Potency, µM (titrated, usually from 46.1 µM), without a hit: at the top dose activity change, negative = viability loss, most hits filed as cytotoxic | 670 compounds, 33% hits | AID 624251, 2012;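 note: ELG1-luc HEK293T cells co-treated with 10 µM MMS; potency is the fitted concentration of half-maximal effect; viability read 16 h after compound addition; nearly all actives have a fitted effect of over 60% in size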
Cell viab unstim = qHTS screen for small molecules that inhibit ELG1-dependent DNA repair: Hit Confirmation with Unstimulated Viability Assay; AID 624252, 2012; Potency, µM (highest dose often 45.9 µM), for the others: top-dose activity change, negative = loss of viability, most hits filed as cytotoxic; shares compounds with ELG1 repair inh; cell viability counter-screen, unstimulated, luminescence; 900 compounds, 8% hits;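 note: potency is the fitted concentration of half-maximal effect; compound exposure lasted 16 hours before reading; nearly all actives have a fitted effect of over 55% in size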
FLuc biochem = qHTS screen for small molecules that inhibit ELG1-dependent DNA repair: Hit Confirmation in Biochemical Luciferin Assay. shares compounds with ELG1 repair inh. purified firefly luciferase, luminescence counter-screen. Potency, µM (series often up to 57.5 µM), for inactives: at the top dose activity, negative = inhibition, most hits filed as inhibitors. 350 compounds, 10% hits; note: potency is the fitted concentration of half-maximal effect
* hit, by the source's call. Rows were chosen to be rich in hits. Some 19% of all compounds tested hit in one or more screens of this group. Unless noted, calls come from the whole dose curve; as a rule, active = well fitted curve in the direction sought with a large enough effect; inconclusive = small, poorly fitted or top-dose-only effect, or another doubt; inactive = no such curve, though single readings can be large; an effect the other way counts as inactive or inconclusive. Unless noted, % is set by controls: 0 for no effect and ±100 for the full control effect.

What do the screens show for `CCc1nc(CN2CCN(c3ccc(C(F)(F)F)cn3)CC2)c(C)[nH]1`?
HT1080-NT tox: inconclusive; TDP1 cell CPT: 12µM*; IL1B secr inh: 0; DT40 TDP1 no CPT: 6.5µM*; HT1080 IDH1KD tx: -13%; ELG1 repair inh: inconclusive; ELG1 Luc conf: inconclusive; ELG1 MMS Luc: 3.1µM*; ELG1 5FU viab: -3%; ELG1 MMS cell: 4.4µM*; Cell viab unstim: inconclusive

Results for O=C(Cn1c(-c2cccs2)cc2ccccc21)NCc1ccccc1Br ?
TDP1 cell CPT: inconclusive; DT40 TDP1 no CPT: -81%

How did Cc1ccc2cc(CN(CC3CCCO3)C(=S)Nc3ccccc3)c(=O)[nH]c2c1C (stereo not drawn) do in these assays?
HT1080-NT tox: inconclusive; TDP1 cell CPT: 2.9µM*; IL1B secr inh: -53*; DT40 TDP1 no CPT: 2.6µM*; HT1080 IDH1KD tx: inconclusive; ELG1 repair inh: 4.6µM*; ELG1 Luc conf: 4µM*; ELG1 MMS Luc: inconclusive; ELG1 5FU viab: inconclusive; ELG1 MMS cell: 0%; Cell viab unstim: inconclusive

Results for COc1ccc(N2CCN(S(=O)(=O)c3ccc4oc(=O)c5ncn(C)c5c4c3)CC2)cc1 ?
TDP1 cell CPT: -7%; DT40 TDP1 no CPT: -5%

What do the screens show for `COc1ccc(C(=O)NCC(c2ccc3c(c2)OCO3)N2CCN(C)CC2)cc1` (stereo not drawn)?
TDP1 cell CPT: 1%; DT40 TDP1 no CPT: -23%

What do the screens show for `C/C(=N\NC(=O)CCC(=O)N/N=C(\C)c1ccc(C)o1)c1ccc(C)o1`?
HT1080-NT tox: 8%; TDP1 cell CPT: -3%; IL1B secr inh: 13; DT40 TDP1 no CPT: -16%; HT1080 IDH1KD tx: 6%

Results for CCCc1nc(NCCCOCC)c2nnn(Cc3ccccc3)c2n1 ?
HT1080-NT tox: 18%; TDP1 cell CPT: inconclusive; IL1B secr inh: 11; DT40 TDP1 no CPT: inconclusive; HT1080 IDH1KD tx: 14%; ELG1 repair inh: 4%

Results for CCC(=O)N1CCc2cc(Br)cc(S(=O)(=O)N3CCC(C(=O)NCCCOC(C)C)CC3)c21 ?
HT1080-NT tox: -9%; TDP1 cell CPT: 14%; IL1B secr inh: -9; DT40 TDP1 no CPT: -24%; HT1080 IDH1KD tx: 2%; ELG1 repair inh: 1.6µM*; ELG1 Luc conf: 7.9µM*; ELG1 MMS Luc: 15%; ELG1 5FU viab: inconclusive; ELG1 MMS cell: 4%; Cell viab unstim: -2%

Results for CCCN(CCC)c1ncnc2nc[nH]c12 ?
HT1080-NT tox: -16%; TDP1 cell CPT: inconclusive; IL1B secr inh: 20; DT40 TDP1 no CPT: inconclusive; HT1080 IDH1KD tx: 1%; ELG1 repair inh: 1.6µM*; ELG1 Luc conf: 4.4µM*; ELG1 MMS Luc: inconclusive; ELG1 5FU viab: -4%; ELG1 MMS cell: 10%; Cell viab unstim: -4%

Results for CC(C)NC(=O)Nc1cccc2c1O[C@H](CN(C)C(=O)Nc1ccc(C(F)(F)F)cc1)[C@@H](C)CN([C@H](C)CO)C2=O ?
HT1080-NT tox: 9%; TDP1 cell CPT: -11%; IL1B secr inh: inconclusive; DT40 TDP1 no CPT: -16%; HT1080 IDH1KD tx: 2%; ELG1 repair inh: 1.3µM*; ELG1 Luc conf: 2.2µM*; ELG1 MMS Luc: 15%; ELG1 5FU viab: inconclusive; ELG1 MMS cell: 4%; Cell viab unstim: -2%
